# ChEMBL document CHEMBL3988442, “University of Dundee, Small-Polar-MMV Screening Library” (2021)
# The campaign covered roughly 48,000 compounds. About 13,000 (27%) showed an effect of 50% or more. Some of the results follow.
# System: Wolbachia pipientis
# Assay: Anti-Wolbachia Cell-Based Screen
# Type: functional
# Parameters: scale not given: in the data most compounds retested in dose-response had high values
# Details: 5 µM
row,SMILES,Percent Effect
1,CN1CCOC(CNCc2ccc(OCc3ccccn3)cc2)C1 (stereo not given),111%
2,Cc1cccc(C2(C(=O)NCCCn3cccn3)CC2)c1,-18.04%
3,CCS(=O)(=O)c1ncc(CN2CCN(C)CC2)n1CCc1ccccc1,2.419%
4,COCCN1C(=O)CC[C@@H]2[C@H]1CCN2S(=O)(=O)c1cccs1,103.5%
5,CCN(CC)Cc1nc2c(o1)CN(C(=O)c1ccc3[nH]ccc3c1)C2.O=CO,2.766%
6,Cc1ccc(C(=O)N2CCC3(CCN(c4ccsc4)C3=O)C2)cn1.O=C(O)C(F)(F)F (stereo not given),44.84%
7,Cc1nc(C(=O)N2CCN(C(C)c3ccccc3F)CC2)cs1 (stereo not given),-7.061%
8,Cc1cc(CN[C@@H](Cc2ccccc2)C(N)=O)c(C)s1,-7.626%
9,COc1ccc2nc(CNC(=O)C3CC4(CCNCC4)CN3C)[nH]c2c1 (stereo not given),101.4%
10,O=C(c1cc[nH]n1)N1CCCC(c2cccc(-n3ccnc3)n2)C1 (stereo not given),-0.007784%
11,O=c1[nH]c2ccccc2c(=O)n1Cc1nnnn1C1CC1,-11.16%
12,O=C1OCCN1CC(=O)N1C[C@H]2CC[C@@H]1CN(C(=O)c1ccccn1)C2,-8.504%
13,Cc1ncc(CN2CC[C@@](C)(O)[C@H](Oc3cccc(F)c3)C2)cn1,104.1%
14,Cc1noc(C)c1CN1C[C@@H](N(C)Cc2ccco2)[C@H]2OCCC[C@H]21.O=C(O)C(F)(F)F.O=C(O)C(F)(F)F,12.06%
15,Cn1cnc2c1CCN(Cc1csc(C3CCCCC3)n1)C2,104.6%
16,OC1CCN(c2ccc(CNc3nc4ccccc4s3)cc2F)CC1,-3.16%
17,COc1coc(CN2CCCC(CCc3c(F)cccc3F)C2)cc1=O (stereo not given),17.04%
18,CCC(C)(C)C(=O)NCCCOC1CCOC1 (stereo not given),-11.1%
19,Cc1ccc(OC[C@@H]2CNC[C@H](C(=O)NCC3CCCO3)C2)cn1 (stereo not given in full),2.624%
20,O=C(CSC1=NS(=O)(=O)c2cc(F)ccc2N1)Nc1ccc(Cl)c(Cl)c1,112.6%
21,COCC1(Nc2nc(C)nc3c2cnn3C)CCCC1,115.3%
22,CSc1ccccc1CCC1CCS(=O)(=O)C1 (stereo not given),-15.64%
23,Cc1nc(CNCc2cccnc2Oc2ccc(C)c(F)c2F)c[nH]1,-6.11%
24,COCCN1CCN(C(=O)C[C@@H]2C[C@@H](C(C)C)[C@H](CO)C=C2C)CC1,-1.318%
25,COCC(=O)N1CCC2(C1)c1ccccc1S(=O)(=O)N2C (stereo not given),99.03%

row,SMILES,Percent Effect
1,O=C(Nc1ccccc1)C1CN(Cc2nccs2)CC12CCOCC2 (stereo not given),-7.197%
2,NC(=O)C1CCN(CCCNC(=O)Nc2nncs2)CC1,106.6%
3,Cc1nc(C)c(C(C)NC(=O)NCCNc2cccc(F)c2C#N)s1 (stereo not given),-3.673%
4,Cc1ncccc1Oc1nccnc1C1CCCN(C(C)C)C1 (stereo not given),134.2%
5,O=C(NCC1(O)CCSC1)c1ccn(-c2ccccc2F)n1 (stereo not given),-10.8%
6,OC(CN1CCCc2cc(OC(F)F)ccc21)Cn1cccn1 (stereo not given),-16.69%
7,COCCn1c2c(ccc1=O)CC(NC(=O)c1cscn1)CC2 (stereo not given),-30.94%
8,Cc1cccc(NC(=O)NC2CCN(C3CCOC3)CC2)c1 (stereo not given),-12.46%
9,Cc1cnc(N2CC[C@@H]3O[C@H](COCc4ccccn4)CC[C@@H]32)nc1.O=C(O)C(F)(F)F.O=C(O)C(F)(F)F,-4.87%
10,Cc1cnc(CNc2ncc(C)c(-c3cnn(C)c3)n2)cn1,99.76%
11,CNC(=O)C(CC(C)C)NC(=O)c1cccc(-c2n[nH]c(C)n2)c1 (stereo not given),-1%
12,CN(C)CCO[C@@H]1CC[C@H]2[C@H]1OCCN2C(=O)c1ccccc1F,79.95%
13,CCn1nc(C)c2nnn(CC(=O)Nc3cccc(Cl)c3)c(=O)c21,-0.8024%
14,CCNc1nnc(SCC(=O)N2CCN(Cc3ccc(Cl)s3)CC2)s1,-3.982%
15,Cc1cc(C(=O)N2C[C@@H]3[C@@H](CN(C)CCCn4cccn4)[C@@H]3C2)c(C)o1,2.079%
16,Cn1ccc(-c2cc(C(=O)N3CCC(C(N)=O)CC3)c3ccccn23)n1,110.4%
17,Cc1cc2n(n1)CC(CNCCc1cnn(C)c1)CN2 (stereo not given),-15.02%
18,O=C(c1ccccn1)N1CCc2nc(-c3cnccn3)nc(O)c2C1,-8.53%
19,CC(=O)Nc1ccc(CNC2CC(=O)N(Cc3cccc(F)c3)C2)cc1 (stereo not given),-1.661%
20,Cc1noc(C)c1-c1cccc(CC2CCN(C(=O)CN)C2)n1 (stereo not given),128.9%
21,COCC(c1ccccn1)N(C)C(=O)c1cc(-c2ccccc2O)n[nH]1 (stereo not given),-8.202%
22,COc1cccc([S+]([O-])CC(=O)NCc2cc(F)cc(F)c2)c1 (stereo not given),-14.98%
23,O=C(C1COc2ccccc2C1)N(CCO)Cc1ccccc1 (stereo not given),3.539%
24,O=C(c1cc2c(s1)CCOC2)N1CCCCC1Cn1cccn1 (stereo not given),96.86%
25,COc1cc2nc(C)n(CC(=O)O)c(=O)c2cc1OC,17.35%

row,SMILES,Percent Effect
1,CCOCCCNc1nc(CS(=O)(=O)c2ccccc2)cs1,-0.3734%
2,Cc1c(C(=O)NCCC(=O)N2CCCC2)cccc1-c1ccccn1,102.1%
3,Cc1nnc(CN2CCN(C)C3(CCNC(=O)CC3)C2)s1 (stereo not given),-6.186%
4,COC(=O)[C@H]1CCCCN1C(=O)c1cccc(-n2cccn2)c1,-1.168%
5,Cn1cc(CN2CCn3cc(CNC(=O)CC4CC4)nc3C2)cn1.O=C(O)C(F)(F)F,-2.745%
6,Cn1ncc(N2CCC(CNC3CC(c4ccccc4)C3)CC2)cc1=O (stereo not given),0.2132%
7,CN(C)c1nccc(C2CN(c3cnccn3)CCO2)n1 (stereo not given),85.29%
8,Cc1c(-c2c(-c3ccccc3)ncn2[C@H](CO)C(=O)O)cnn1C,-0.2965%
9,O=C(CN1C(=O)CCC1=O)N1CCOCC1,-0.7877%
10,Cc1cc(C(=O)Nc2nnn[nH]2)ccc1I,-9.005%
11,NC(=O)c1ccc(C(=O)N2CCCC(n3ccnc3)C2)s1 (stereo not given),109.7%
12,CCCS(=O)(=O)NC(=O)c1ccc(Br)o1,-3.964%
13,O=C(Nc1cnn(CCN2CCOCC2)c1)c1ccccn1,-4.684%
14,Cc1nc(NC2(CN3CCCCC3)CCCCC2)c2cnn(C)c2n1,98.05%
15,CN1CCN(C(=O)CCc2cccnc2)c2ccc(F)cc21,-6.701%
16,O=C(c1cnccn1)N1CCc2ncnc(C3CCOC3)c2CC1 (stereo not given),-0.4646%
17,CCOC(=O)C1CCN(C(=O)c2cnn(-c3ccccc3F)c2N)CC1,125.9%
18,Cc1nccn1CCC1CCCCN1Cc1ccncc1 (stereo not given),6.487%
19,Cc1cc(CN(C)CCN(C)c2ccccc2)no1,9.198%
20,c1ccc(NCc2cccc(OCCN3CCOCC3)c2)nc1,9.722%
21,COc1ccccc1CNCc1nn(-c2ccccc2)c2c1CCC2,-29.63%
22,Cc1nn(C)c(Cl)c1C1CCCN1C(=O)c1ccc2c(c1)OCO2 (stereo not given),4.266%
23,NC(=O)CN1CCCC1c1csc(Nc2cnccn2)n1 (stereo not given),66.85%
24,CCOc1ccc(C(=O)NCc2ccnc(N3CCCC3)c2)cn1,-6.067%
25,O=C(NCCCN1CCOCC1)c1cc(-c2ccco2)[nH]n1,0.6677%

row,SMILES,Percent Effect
1,CC(=O)N1CCC(C)(c2cc(C(=O)NCC3CC3)nc(C)n2)CC1,107.8%
2,COc1cccc2cc(CNCc3ccnc(N4CCOCC4)c3)oc12,-10.04%
3,Cc1cc(-c2ccccc2C(=O)O)nc(C2CCCN(C)C2)n1 (stereo not given),123%
4,O=C(NC1CC(=O)N(C2Cc3ccccc3C2)C1)c1cc[n+]([O-])cc1 (stereo not given),5.46%
5,O=C(O)C(F)(F)F.O=C1CC2(CCCCN2C(=O)c2ccncc2)CN1CC1CC1 (stereo not given),106.2%
6,CCN(Cc1cccc(C(=O)Nc2ncc(C)s2)c1)[C@H]1COC[C@@H]1O,-30.5%
7,CCCc1cc(C(=O)N2CCCC2c2cccnc2)[nH]n1 (stereo not given),15.07%
8,CCc1nc(C2CCCN(C(=O)c3ccc(O)nc3)C2)no1 (stereo not given),94.4%
9,Cc1ccccc1-c1noc(CNc2ccc(F)cc2OCCO)n1,17.52%
10,CCN(C)c1ncnc2c1CCN(C(=O)c1ccno1)CC2,-25.29%
11,Cn1ccnc1CN1CCCN(C(=O)c2ccc3c(c2)OCO3)CC1,100.5%
12,Cc1nccnc1N1CC[C@@H](NC(=O)c2cnccn2)[C@H](O)C1,-17.03%
13,CCC(CO)N(Cc1ccsc1)CC1CC1 (stereo not given),-8.901%
14,CCCc1ccc(CN2C[C@H]3C(=O)N(CC4CC4)C[C@@]3(C(=O)O)C2)o1,-18.71%
15,Cc1noc(CS(=O)(=O)CC(=O)NC(C)c2ccccc2)n1 (stereo not given),-0.1878%
16,COCCCC(=O)N(C)c1ccc(F)c(Cl)c1,-0.2217%
17,CC(=O)N1CCCN(CCCSCc2ccccc2)CC1,-18.43%
18,O=S(=O)(c1cccnc1)N1C[C@@H]2CC[C@H](C1)N(Cc1ccccn1)C2,0.4176%
19,CN(Cc1ncnn1C)C(=O)c1ccccc1NCc1ccccc1,-8.23%
20,CNS(=O)(=O)c1ccc(CNC(=O)c2cc(-c3ccccn3)no2)cc1,-10.88%
21,COCC1CN(c2ccc3c(Cl)ccnc3c2F)CCO1 (stereo not given),-23.97%
22,CCC(=O)Nc1ncn(Cc2cccnc2)n1,8.509%
23,CCCOc1cc(Cl)c(CN2CCNC(C(=O)NC3CC3)C2)cc1OC (stereo not given),-0.8522%
24,c1cc(CCNc2ncnc3c2CCN(Cc2ccoc2)CC3)ccn1,-12.64%
25,Cc1n[nH]c(C)c1C1CCCN1C(=O)c1coc(Br)c1 (stereo not given),4.835%
